Screens: PubChem BioAssay, several laboratories
Only some compounds are listed: those with a hit (about 3.3% of all), similar ones and a draw of the others.
esBAF inh – SWI/SNF esBAF complex inhibition; reporter increase, % at 12.5 µM; 350,000 tested, 2% active; mouse ES cells, Bmi1-luciferase knock-in reporter, 24 h; 100% = twice the neutral-well signal; in the data active = activation above about 40%; inconclusive = no clear call, values can overlap the other calls;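 note: 0% = median of the plate's neutral control wells and 100% = double that signal; a rise in the Bmi1 reporter signal indicates esBAF inhibition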
Gli-Sufu block – antagonists of Gli-Sufu signaling | Sufu-KO-LIGHT fibroblasts, Gli luciferase reporter luminescence | inhibition, % at 5 µM | 340,000 tested, 0.74% active | AID 588413;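 active = inhibition above about 55%, limit read from the data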;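 note: 0% = DMSO-treated cells and 100% = wells with medium but no cells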
Jurkat NFkB inh – lowers PMA/ionomycin-induced NF-kB signal in Jurkat cells; PMA/ionomycin-induced NF-kB luciferase reporter, luminescence; inhibition, % at 4 µM; 330,000 tested, 0.53% active; in the data active = inhibition above about 50%
SMARCA2 activ – activators of SMARCA2 function; AID 652017; activation, % at 9.1 µM; 370,000 tested, 1% active; MG213 cells, MMTV-luciferase reporter, dexamethasone, overnight; in the data active = activation above about 7.8%;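 note: 0% = vehicle wells and 100% = reference activator wells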
697 NFkB inh – inhibitors of the PMA/ionomycin-induced NF-kB reporter in 697 B cells | 697 B-cell NF-kB luciferase reporter, 16 h | 330,000 tested, 0.33% active | inhibition, % at 4 µM; in the data active = inhibition above about 35%
SMARCA2 act conf – SMARCA2 activation, confirmation screen. shares compounds with SMARCA2 activ. MG213 cells, MMTV-luciferase with dexamethasone, luminescence, overnight; MG213 cells expressing E1A, Rb sequestered; DMSO wells 0%, reference activator 100%. activation, % at 9.1 µM. 3,500 tested, 30% active;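 active = activation above its plate's cutoff, the mean activation of tested wells plus 3 SD, cut at about 7.9% in these data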
GAL4-VP16 Luc – counter-screen for SMARCA2 activators: GAL4-VP16 luciferase reporter activation; 3,500 tested, 41% active; HEK293 GAL4-VP16 pG5luc reporter, luciferase luminescence; scaled: DMSO wells 0%, SAHA wells 100%; shares compounds with SMARCA2 activ; AID 686939; activation, % at 9.1 µM;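 active = activation above the solvent-only control well mean plus 3 SD, averaged across control plates, cut at about 5.2% in these data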
* = called active by the depositor; u = inconclusive; x = not tested or not shown.

SMILES | esBAF inh | Gli-Sufu block | Jurkat NFkB inh | SMARCA2 activ | 697 NFkB inh | SMARCA2 act conf | GAL4-VP16 Luc
O=C(CC(=O)c1cccs1)c1ccncc1 | x | -9 | x | 10* | x | 2 | 4
CNC(=O)C[C@H]1CC[C@@H]2[C@H](COC[C@@H](O)CN2Cc2ccc(C(F)(F)F)cc2)O1 | -5 | x | x | x | x | x | x
Cc1cccc(-c2cc3nc(C)cc(=O)n3[nH]2)c1 | u | x | x | 9.2* | x | 5 | 6.7*
CC(C)NC(=O)N(C)C[C@H]1Oc2ccc(NS(=O)(=O)c3ccc(F)cc3)cc2CC(=O)N([C@H](C)CO)C[C@H]1C | 0 | x | x | x | x | x | x
COc1cccc(C(=O)COC(=O)c2cccs2)c1 | 30 | -17 | 4 | 9.1* | 0 | 12* | 2
COc1ccc(C#Cc2ccc3c(c2)[C@H]2[C@H](CCN2C(=O)CC2CC2)[C@@H](CO)N3)cc1 | 5 | x | x | x | x | x | x
CC1C/C(=N/NC(=O)c2cccc(F)c2)c2ccc(O)cc2C1 (configuration not stated) | 13 | 6 | 6 | 9.2* | 17 | -3 | 0
C[C@@H]1CCCCO[C@@H](CN(C)S(=O)(=O)c2cccs2)[C@H](C)CN([C@H](C)CO)C(=O)c2cc(NS(=O)(=O)c3cn(C)cn3)ccc2O1 | -4 | x | x | x | x | x | x
S=C1SCN(Cc2ccccc2)CN1Cc1ccccc1 | -9 | 5 | -12 | 3 | 1 | x | x
COc1cccc(/C=N/Nc2nnc(C)n2N)c1OCc1ccccc1Cl | x | 6 | 11 | 16* | 22 | 0 | 1
COc1cc(/C=N/NC(=O)c2nc(C)cc(C)n2)ccc1O | x | -1 | -23 | 8.9* | 1 | 2 | 0
CN(C)C(=S)NC(=S)Nc1ccc2ccccc2c1 | x | -68 | x | 17* | x | -11 | 34*
CCOC(=O)N1CCN(S(=O)(=O)c2ccc(C(=O)Nc3sc4c(c3C#N)CCC4)cc2)CC1 | -6 | 12 | -9 | 11* | -23 | -2 | 1
C[C@H](CO)N1C[C@H](C)[C@@H](CN(C)Cc2cccnc2)Oc2cc(C#CC3CCCC3)ccc2S1(=O)=O | -1 | x | x | x | x | x | x
CC(=O)Nc1ccc(NCN2C(=O)[C@@H]3[C@H]4CC[C@H](C4)[C@@H]3C2=O)cc1 | 9 | 6 | 5 | 8.9* | 6 | -4 | 0
O=S(=O)(Cc1noc(-c2ccccc2Cl)n1)c1ccccn1 | 44* | -23 | -81 | 16* | -105 | 4 | 9.3*
COc1cccc(S(=O)(=O)Nc2ccc3c(c2)[C@@H]2C[C@@H](CC(=O)NCc4ccccc4F)O[C@@H](CO)[C@@H]2O3)c1 | -10 | x | x | x | x | x | x
Cc1nc(-c2ccccc2)nc2[nH]c(=O)n(-c3ccccc3)c(=O)c12 | 43* | -32 | -15 | 11* | -48 | 3 | 6.3*
Cc1ccc(S(=O)(=O)Nc2ccc3c(c2)CC(=O)N([C@@H](C)CO)C[C@H](C)[C@@H](CN(C)C(=O)Nc2ccc4c(c2)OCO4)O3)cc1 | -2 | x | x | x | x | x | x
CCS(=O)(=O)Nc1ccc2c(c1)C(=O)N(C)C[C@@H](OC)[C@H](C)CN(C(=O)COC)[C@H](C)CO2 | -11 | x | x | x | x | x | x
Cc1ccccc1S(=O)Cc1ccc(C(=O)NCCCN2CCCCC2)o1 (configuration not stated) | 0 | -2 | -14 | 12* | 15 | -6 | 0
CCCN(C)C[C@@H]1Oc2ncc(C#CC3(O)CCCC3)cc2C(=O)N([C@H](C)CO)C[C@@H]1C | -6 | x | x | x | x | x | x
Oc1ccccc1-c1nnc(COc2ccccc2)o1 | u | 2 | -26 | 0 | -25 | x | x
O=C(Nc1cc(Cl)cc(Cl)c1)c1cnn2cccnc12 | x | -1 | -7 | 1 | -13 | x | x
O=C(Nc1nc2ccccc2s1)C1CCCO1 (configuration not stated) | 9 | -99 | -80 | 11* | -102 | 11* | 9.8*
SMILES | esBAF inh | Gli-Sufu block | Jurkat NFkB inh | SMARCA2 activ | 697 NFkB inh | SMARCA2 act conf | GAL4-VP16 Luc
O=S(=O)(N[C@@H]1CC[C@H](CCn2cc(-c3cccc(F)c3)nn2)O[C@@H]1CO)c1ccc(Cl)cc1 | 15 | x | x | x | x | x | x
COc1cccc(-c2ccc3c(N)c(C(=O)NC4CC4)sc3n2)c1 | x | -62 | -98 | 13* | -148 | 3 | 8.5*
CCCC(=O)Nc1nc(-c2ccc3c(c2)OCCO3)cs1 | 33 | -109 | -139 | 6 | -199 | x | x
Cc1cc(CN2CCCC(C(=O)Nc3ccc(-c4nc5ccccc5[nH]4)cc3)C2)n[nH]1 (configuration not stated) | 24 | -11 | -96 | 10.0* | -49 | 2 | 5.5*
O=C(COC(=O)c1cccnc1Cl)c1ccc2c(c1)OCCO2 | 32 | -12 | 5 | 2 | 9 | x | x
COc1ccccc1NC(=O)N1CCCCN2[C@@H](CO)[C@H](c3ccc(-c4cccc(F)c4)cc3)[C@@H]2C1 | -6 | x | x | x | x | x | x
C[C@@H]1CCCCO[C@@H](CN(C)C(=O)Nc2cccc3ccccc23)[C@H](C)CN([C@@H](C)CO)C(=O)c2cc(NC(=O)CCC(F)(F)F)ccc2O1 | 7 | x | x | x | x | x | x
COc1cc(/C=N/NC(=O)c2cccc(NC(=O)c3ccccc3)c2)ccc1O | -9 | -21 | 11 | 2 | 13 | x | x
CO[C@@H]1CN(C)C(=O)c2cc(NC(=O)Nc3c(C)noc3C)ccc2OC[C@H](C)N(C)C[C@H]1C | -3 | x | x | x | x | x | x
C/C=C/c1ccc([C@@H]2[C@@H](CO)N(C(C)=O)[C@@H]2CN(CC)C(=O)CN(C)C)cc1 | 1 | x | x | x | x | x | x
O=C(Nc1cc2nn(-c3ccccc3)nc2cc1Cl)c1ccco1 | u | -61 | -115 | 8.8* | -152 | 21* | 11*
Cc1csc(NC(=O)c2sccc2C)n1 | 2 | -26 | -79 | 4 | -107 | x | x
C[C@@H](O)C#Cc1ccc([C@@H]2[C@H](CO)N3CCCCN(C(=O)c4ccc5c(c4)OCO5)C[C@@H]23)cc1 | 5 | x | x | x | x | x | x
C[C@H]1CN([C@@H](C)CO)C(=O)Cc2cc(NC(=O)Nc3cccc4ccccc34)ccc2O[C@@H]1CN(C)S(=O)(=O)c1ccccc1 | -7 | x | x | x | x | x | x
CC(C)c1ccc(CN2CCC2(C)C(=O)Nc2cnc3ccccc3c2)cc1 (configuration not stated) | 5 | x | x | -7 | x | x | x
Cc1cc(OCC(=O)OCC(=O)NC2CCCC2)ccc1Cl | -3 | 2 | 7 | 11* | -2 | 0 | 2
CO[C@@H]1CN(C)C(=O)c2ccc(NS(=O)(=O)c3ccc(F)cc3)cc2OC[C@@H](C)NC[C@@H]1C | -3 | x | x | x | x | x | x
CC1CCc2c(sc3nc(SCC(=O)NCc4ccco4)nc(N)c23)C1 (configuration not stated) | 39 | -3 | -18 | 2 | -23 | x | x
O=C(Nc1ncc(Cc2ccccc2)s1)C1CCCO1 (configuration not stated) | -15 | -99 | -124 | 12* | -158 | 11* | 8.6*
CCCNC(=O)N1C[C@H]2[C@@H](c3ccccc31)[C@H](CO)N2CC1CCCCC1 | -4 | x | x | x | x | x | x
